# According to PubChem BioAssay (EPA / NIEHS):
# Active and inactive are the calls of the source. How the source made its calls: active means hit-call score of the fitted dose curve at least 0.9, where 1 is the maximum; inactive means score below 0.9.
# Read-out: Urokinase-type plasminogen activator receptor (uPAR), PLAUR (gene 5329)
# Test: BSK_CASM3C_uPAR: BioMAP Diversity Plus: CASM3C Assay for Urokinase-type plasminogen activator receptor (uPAR) Biomarker Activity (AID 2283054);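 further: cell-surface uPAR protein level quantified by ELISA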
# Conditions: primary human coronary artery smooth muscle cells; actives raise or lower the signal
SMILES,outcome,AC50
O=C(O)c1ccccc1-n1cc(C(=O)O)c(=O)c2cc(Nc3c(F)cc(F)cc3Cl)c(Cl)cc21,inactive,–
COc1cccc([C@H](O)C2CCN(CCc3ccc(F)cc3)CC2)c1OC,inactive,–
CC1(C)NC(=O)N(c2ccc([N+](=O)[O-])c(C(F)(F)F)c2)C1=O,inactive,–
CC/C(=C(/CC)c1ccc(O)cc1)c1ccc(O)cc1,inactive,–
CCCCCCCCCCCO,inactive,–
Cc1cc(F)ccc1-c1cc(N2CC[C@@H](O)[C@H]2CO)ncc1N(C)C(=O)C(C)(C)c1cc(C(F)(F)F)cc(C(F)(F)F)c1,–,31.1 µM (active)
Cc1cn([C@H]2C[C@H](N=[N+]=[N-])[C@@H](CO)O2)c(=O)[nH]c1=O,inactive,–
CCCCCCCC[Si](OCC)(OCC)OCC,inactive,–
O=C(O)Cc1cc(I)c(Oc2ccc(O)c(I)c2)c(I)c1,inactive,–
CN1C(=O)CC[C@H]1c1cccnc1,inactive,–
O=c1c(-c2ccc(O)cc2)coc2cc(O)cc(O)c12,–,29.6 µM (active)
CCCC(=O)OCCC(C)C,inactive,–
Cc1occc1C(=O)Nc1ccc(C(=O)N2CCC(F)(F)/C(=C\C(=O)N3CCC(N4CCCCC4)CC3)c3ccccc32)cc1,inactive,–
O=C1O[C@H]([C@@H](O)CO)C(O)=C1O,inactive,–
NC(=O)c1nc(-c2cccc(-c3cc(F)ccc3OCC(F)(F)C(F)(F)F)c2)n[nH]1,–,32 µM (active)
CC(C)(C)c1csc(-c2cc3cc(OCc4ccccc4CC(=O)O)ccc3o2)n1,inactive,–
O=C(Nc1ccc(Cl)cc1)Nc1ccc(Cl)c(Cl)c1,–,9.76 µM (active)
CC(C)(O)c1ccc(CNC(=O)c2cccnc2Oc2ccc3nonc3c2)cc1,inactive,–
c1ccc(C[n+]2cccc3ccccc32)cc1,inactive,–
O=C=NCCCCCCN=C=O,inactive,–
CCOC(=O)O[C@H](C)OC(=O)c1ccc2c(c1)cc(C(=O)NC1CCN(C(C)C)CC1)n2Cc1cc(-c2ccc(Cl)s2)on1,–,6.27 µM (active)
O=c1[nH]sc2ccccc12,–,11.3 µM (active)
OC12N=C(c3ccccc3)SC1Cc1cc(Cl)ccc12 (stereo unspecified),inactive,–
Cc1cccc2ccccc12,inactive,–

# Read-out: Vascular cell adhesion molecule 1 (VCAM1), VCAM1 (gene 7412)
# Test: BSK_CASM3C_VCAM1: BioMAP Diversity Plus: CASM3C Assay for Vascular cell adhesion molecule 1 (VCAM1) Biomarker Activity (AID 2283055);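 further: VCAM-1 protein level quantified by ELISA on the cells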
# Conditions: primary human coronary artery smooth muscle cells; actives raise or lower the signal
SMILES,outcome,AC50
Oc1ccccc1,inactive,–
COc1cc(C(=O)NC2CCN(C)CC2)ccc1Nc1ncc2c(n1)N(C1CCCC1)CC(F)(F)C(=O)N2C,–,14.1 µM (active)
C[C@]12CC[C@@H]3c4ccc(O)cc4CC[C@H]3[C@@H]1CCC2=O,inactive,–
CN(C)C(=O)C1(N2CCCCC2)CCN(CC[C@@]2(c3ccc(Cl)c(Cl)c3)CN(C(=O)c3ccccc3)CCO2)CC1,–,30 µM (active)
CN(C)c1ccc(C(=C2C=CC(=[N+](C)C)C=C2)c2ccc(N(C)C)cc2)cc1,–,8.39 µM (active)
O=C(O)Cn1c(=O)n(Cc2ccc(Br)cc2F)c(=O)c2ccc(Cl)cc21,inactive,–
CCCCCCCCOC(=O)c1cc(O)c(O)c(O)c1,–,28.2 µM (active)
O=C(OCCCCCCOC(=O)c1ccccc1)c1ccccc1,inactive,–
O=C(O)c1ccccc1C(=O)OCc1ccccc1,inactive,–
Cc1ccc2oc(CN(Cc3ccccc3)C(=O)Nc3c(F)cc(F)cc3F)c(-c3ccc(Cl)cc3)c2c1,inactive,–
Cc1oc2c(NC(=O)c3c(Cl)cccc3Cl)cccc2c1C(C)(C)O,inactive,–
c1ccc2n[nH]nc2c1,inactive,–
CC[C@@H]1C[C@H](N(Cc2cc(C(F)(F)F)cc(C(F)(F)F)c2)C(C)=O)c2cc(C(F)(F)F)ccc2N1C(=O)OC(C)C,inactive,–
CO[C@H]1/C=C/O[C@@]2(C)Oc3c(C)c(O)c4c(O)c(c(/C=N/N5CCN(C)CC5)c(O)c4c3C2=O)NC(=O)/C(C)=C\C=C\[C@H](C)[C@H](O)[C@@H](C)[C@@H](O)[C@@H](C)[C@H](OC(C)=O)[C@@H]1C,inactive,–
O=C(O)c1ccccc1-n1cc(C(=O)O)c(=O)c2cc(Nc3c(F)cc(F)cc3Cl)c(Cl)cc21,inactive,–
COc1cccc([C@H](O)C2CCN(CCc3ccc(F)cc3)CC2)c1OC,inactive,–
CC1(C)NC(=O)N(c2ccc([N+](=O)[O-])c(C(F)(F)F)c2)C1=O,inactive,–
CC/C(=C(/CC)c1ccc(O)cc1)c1ccc(O)cc1,–,20 µM (active)
CCCCCCCCCCCO,inactive,–

SMILES,outcome,AC50
Cc1cc(F)ccc1-c1cc(N2CC[C@@H](O)[C@H]2CO)ncc1N(C)C(=O)C(C)(C)c1cc(C(F)(F)F)cc(C(F)(F)F)c1,–,25.4 µM (active)
Cc1cn([C@H]2C[C@H](N=[N+]=[N-])[C@@H](CO)O2)c(=O)[nH]c1=O,inactive,–
O=C(O)Cc1cc(I)c(Oc2ccc(O)c(I)c2)c(I)c1,inactive,–
CN1C(=O)CC[C@H]1c1cccnc1,inactive,–
O=c1c(-c2ccc(O)cc2)coc2cc(O)cc(O)c12,–,25.7 µM (active)
CCCC(=O)OCCC(C)C,inactive,–
Cc1occc1C(=O)Nc1ccc(C(=O)N2CCC(F)(F)/C(=C\C(=O)N3CCC(N4CCCCC4)CC3)c3ccccc32)cc1,inactive,–
O=C1O[C@H]([C@@H](O)CO)C(O)=C1O,inactive,–
NC(=O)c1nc(-c2cccc(-c3cc(F)ccc3OCC(F)(F)C(F)(F)F)c2)n[nH]1,inactive,–
CC(C)(C)c1csc(-c2cc3cc(OCc4ccccc4CC(=O)O)ccc3o2)n1,–,15.4 µM (active)
O=C(Nc1ccc(Cl)cc1)Nc1ccc(Cl)c(Cl)c1,inactive,–
CC(C)(O)c1ccc(CNC(=O)c2cccnc2Oc2ccc3nonc3c2)cc1,inactive,–
c1ccc(C[n+]2cccc3ccccc32)cc1,inactive,–
O=C=NCCCCCCN=C=O,inactive,–
CCOC(=O)O[C@H](C)OC(=O)c1ccc2c(c1)cc(C(=O)NC1CCN(C(C)C)CC1)n2Cc1cc(-c2ccc(Cl)s2)on1,–,10.3 µM (active)
O=c1[nH]sc2ccccc12,–,10.7 µM (active)
OC12N=C(c3ccccc3)SC1Cc1cc(Cl)ccc12 (stereo unspecified),inactive,–
Cc1cccc2ccccc12,inactive,–
